For part of these data: Measured potencies and affinities stand elsewhere. Activity calls are given as the source filed them.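 How the source made its calls, unless noted: active means signal rise over 3 SD above mean of control wells given weak agonist, in both repeats and first screen; inactive means the rest.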
Legend:
[1] = system: TRPC4 beta (transient receptor potential cation channel C4), mouse; assay: TRPC4 cation channel opening, retest – cell-based, Fluo4 calcium, HEK293 TRPC4beta/mu-opioid, duplicates, 10 µM, confirmation (AID 2426;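 active means fluorescence ratio normalized to control raised more than 50% in primary screen plus both repeat runs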); conditions: Fluo4 calcium fluorescence, at 10 µM; hits give high values
[2] = system: transient receptor potential cation channel C4 beta (TRPC4), mouse; assay: TRPC4 cation channel opening, second retest – cell-based, second round, Fluo4, HEK293 TRPC4beta/mu-opioid, 1 µM, confirmation (AID 2461;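 active means primary screen active and over 50% activation in each of two duplicate runs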); conditions: Fluo4 calcium fluorescence, at 1 µM; hits give high values
[3] = system: TRPC4 (transient receptor potential cation channel C4 beta), mouse; assay: potentiation of DAMGO EC20 TRPC4 response – cell-based, second round, Fluo-4, HEK293 TRPC4beta/mu-opioid, 1 µM, confirmation (AID 2554;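 active means primary screen hit whose fluorescence ratio, in both repeats, exceeds the weak agonist control mean by 3 SD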); conditions: DAMGO EC20, Fluo-4 calcium flux, at 1 µM; hits give high values
[4] = system: TRPC4 beta (transient receptor potential cation channel C4), mouse; assay: potentiation of DAMGO EC20 TRPC4 response – cell-based, Fluo-4, HEK293 TRPC4beta/mu-opioid, confirmation (AID 2555;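 active means primary screen hit whose calcium fluorescence ratio, in both repeats, exceeds the weak agonist control mean by 3 SD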); conditions: DAMGO EC20, Fluo-4 calcium flux, at 10 µM; hits give high values
[5] = target: Short transient receptor potential channel 4 (Mus musculus) (UniProt Q9QUQ5); assay: blockers of DAMGO-evoked TRPC4 calcium flux – cell-based, Fluo4, HEK293 TRPC4beta/mu-opioid, confirmation (AID 2636;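 active means calcium signal cut by more than 3 SD below the full-agonist control yet still positive, in both repeats and the earlier primary screen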); conditions: at 10 µM; hits give high values
[6] = target: Short transient receptor potential channel 4 (Mus musculus) (UniProt Q9QUQ5); assay: blockers of DAMGO-evoked TRPC4 calcium flux – cell-based, second round, Fluo4, HEK293 TRPC4beta/mu-opioid, 1 µM, confirmation (AID 2637;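 active means calcium signal ratio cut to more than 3 SD under the fully stimulated control mean yet still positive, in both repeats and the primary screen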;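 on inhibition: percent of integrated ratio relative to wells lacking test compound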); conditions: at 1 µM; hits give high values
[7] = target: Short transient receptor potential channel 4 (Mus musculus) (UniProt Q9QUQ5); assay: calcium entry via TRPC4 opening agents – cell-based, HEK293 TRPC4/mu-opioid, Fluo-4 calcium, dose response (AID 434937;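 active means primary screen activator hit with a dose response curve and TRPC4 channel activation at any tested dose; inactive means no activation, no dose response, or not a primary hit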)
[8] = target: Short transient receptor potential channel 4 (Mus musculus) (UniProt Q9QUQ5); assay: potentiation of DAMGO-evoked TRPC4 calcium signal – cell-based, HEK293 TRPC4/mu-opioid, Fluo-4 calcium, EC20 DAMGO, dose response (AID 434941;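 active means earlier screen potentiator hit that boosts the TRPC4 ion channel at some dose, with a dose response; inactive means no potentiation, no dose response, or not a prior hit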;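 further: calcium entry triggered by an EC20 dose of DAMGO at the co-expressed mu-opioid receptor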)
[9] = target: Short transient receptor potential channel 6 (Mus musculus) (UniProt Q61143); assay: TRPC6 blockade by TRPC4 inhibitor hits – cell-based, HEK293, membrane potential dye, duplicate, selectivity assay for TRPC4 inhibitor project, confirmation (AID 434948;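 active means active in primary screen and both duplicates, each dropping signal beyond three positive-control SD with fluorescence still positive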); conditions: HEK293 TRPC6, membrane potential dye fluorescence, at 10 µM, stimulated with maximal-effect acetylcholine; hits give high values
[10] = target: Short transient receptor potential channel 6 (Mus musculus) (UniProt Q61143); assay: TRPC6 opening by TRPC4 activator hits – cell-based, HEK293, membrane potential dye, duplicate, selectivity assay for TRPC4 activator project, confirmation (AID 434950;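 active means membrane potential signal rise above negative control mean plus 3 SD in both duplicates, also active in the earlier TRPC4 screen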); conditions: HEK293 TRPC6, membrane potential fluorescence, at 10 µM; activation: hits give high values; outcome: activation
[11] = target: Short transient receptor potential channel 6 (Mus musculus) (UniProt Q61143); assay: positive modulators of mouse TRPC6 channel – HEK293 cells, membrane potential dye, duplicate, selectivity assay for TRPC4 potentiator project, confirmation (AID 434952;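 active means compound raising the membrane signal above positive-control mean plus 3 SD in both repeats, and a primary screen hit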); conditions: HEK293 TRPC6, membrane potential dye fluorescence, at 10 µM, maximal acetylcholine added after compound; hits give high values
[12] = target: Short transient receptor potential channel 4 (Mus musculus) (UniProt Q9QUQ5); assay: calcium flux activators in TRPC4/5HT1a cells, counter-screen for TRPC4 activator project, cell-based, second counter screen, HEK293 TRPC4/5HT1a, Fluo-4 (AID 434977;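 active means calcium signal rise above buffer-control mean plus 5 SD in both duplicates, and also a hit in the primary screen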); conditions: Fluo-4 calcium flux, at 10 µM; hits give high values
[13] = serotonin-gated TRPC4 signal block – cell-based, second counter screen, HEK293 TRPC4/5HT1a, Fluo-4, counter-screen for TRPC4 inhibitor project, confirmation (AID 434978;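 active means primary screen active whose calcium signal fell more than 3 SD beyond the full-serotonin control mean in both duplicate plates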;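 on outcome: serotonin given first at submaximal then at maximal dose after compound preincubation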); conditions: Fluo-4 calcium flux, at 10 µM, serotonin added to trigger calcium flux; hits give high values
[14] = system: TRPC4 (mouse), co-expressed with 5HT1a in HEK293; assay: enhancement of serotonin-evoked TRPC4 response – cell-based, second counter screen, HEK293 TRPC4/5HT1a, Fluo-4, counter-screen for TRPC4 potentiator project, confirmation (AID 434979); conditions: Fluo-4 calcium flux, at 10 µM, serotonin added at its EC20 dose; hits give high values
[15] = nonspecific calcium rise without TRPC4 – cell-based, HEK293 mu-opioid receptor line, counter-screen for TRPC4 activator project, confirmation (AID 449723;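 active means hit in primary screen, with calcium signal over 5 SD above buffer well mean in both duplicates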;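 further: counter screen cells carry the mu-opioid receptor alone and lack TRPC4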); conditions: HEK293 mu-opioid cells, Fluo-4 calcium fluorescence, at 10 µM; hits give high values
[16] = nonspecific potentiation of DAMGO calcium response – cell-based, HEK293 mu-opioid receptor line, counter-screen for TRPC4 allosteric potentiator project, confirmation (AID 449724;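 active means calcium signal rise more than 3 SD above the low-dose agonist control mean, in both duplicate plates and the primary screen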); conditions: HEK293 mu-opioid receptor cells, Fluo-4 calcium flux, at 10 µM, compound added before EC20 DAMGO stimulus; hits give high values

Measured: inhibition

Sequence of Short transient receptor potential channel 6 (Mus musculus) (Q61143 whole entry, looked up): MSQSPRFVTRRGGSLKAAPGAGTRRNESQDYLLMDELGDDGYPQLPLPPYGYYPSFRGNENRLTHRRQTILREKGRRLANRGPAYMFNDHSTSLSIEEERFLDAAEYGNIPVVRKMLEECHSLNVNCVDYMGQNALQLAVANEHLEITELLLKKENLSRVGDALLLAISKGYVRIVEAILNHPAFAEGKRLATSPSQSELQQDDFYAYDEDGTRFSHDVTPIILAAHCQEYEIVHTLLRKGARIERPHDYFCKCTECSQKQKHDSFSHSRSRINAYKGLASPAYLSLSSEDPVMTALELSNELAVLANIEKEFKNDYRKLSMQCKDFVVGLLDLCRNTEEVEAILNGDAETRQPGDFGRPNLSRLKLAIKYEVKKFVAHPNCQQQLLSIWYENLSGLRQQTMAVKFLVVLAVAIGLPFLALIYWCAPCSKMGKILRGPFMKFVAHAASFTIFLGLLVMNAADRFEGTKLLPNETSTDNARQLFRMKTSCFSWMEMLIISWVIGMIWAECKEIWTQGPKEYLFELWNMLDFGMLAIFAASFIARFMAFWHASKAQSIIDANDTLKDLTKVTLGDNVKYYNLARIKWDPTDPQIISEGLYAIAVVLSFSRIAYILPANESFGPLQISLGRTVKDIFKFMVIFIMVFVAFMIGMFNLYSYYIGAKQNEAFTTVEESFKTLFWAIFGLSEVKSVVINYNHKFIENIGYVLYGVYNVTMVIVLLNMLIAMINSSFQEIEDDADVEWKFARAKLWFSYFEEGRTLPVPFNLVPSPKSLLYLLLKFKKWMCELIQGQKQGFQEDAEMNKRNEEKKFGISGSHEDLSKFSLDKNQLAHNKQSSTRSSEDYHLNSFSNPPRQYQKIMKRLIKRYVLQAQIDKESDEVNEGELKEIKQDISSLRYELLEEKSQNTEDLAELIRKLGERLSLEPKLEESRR
Sequence of Short transient receptor potential channel 4 (Mus musculus) (Q9QUQ5 whole entry, looked up): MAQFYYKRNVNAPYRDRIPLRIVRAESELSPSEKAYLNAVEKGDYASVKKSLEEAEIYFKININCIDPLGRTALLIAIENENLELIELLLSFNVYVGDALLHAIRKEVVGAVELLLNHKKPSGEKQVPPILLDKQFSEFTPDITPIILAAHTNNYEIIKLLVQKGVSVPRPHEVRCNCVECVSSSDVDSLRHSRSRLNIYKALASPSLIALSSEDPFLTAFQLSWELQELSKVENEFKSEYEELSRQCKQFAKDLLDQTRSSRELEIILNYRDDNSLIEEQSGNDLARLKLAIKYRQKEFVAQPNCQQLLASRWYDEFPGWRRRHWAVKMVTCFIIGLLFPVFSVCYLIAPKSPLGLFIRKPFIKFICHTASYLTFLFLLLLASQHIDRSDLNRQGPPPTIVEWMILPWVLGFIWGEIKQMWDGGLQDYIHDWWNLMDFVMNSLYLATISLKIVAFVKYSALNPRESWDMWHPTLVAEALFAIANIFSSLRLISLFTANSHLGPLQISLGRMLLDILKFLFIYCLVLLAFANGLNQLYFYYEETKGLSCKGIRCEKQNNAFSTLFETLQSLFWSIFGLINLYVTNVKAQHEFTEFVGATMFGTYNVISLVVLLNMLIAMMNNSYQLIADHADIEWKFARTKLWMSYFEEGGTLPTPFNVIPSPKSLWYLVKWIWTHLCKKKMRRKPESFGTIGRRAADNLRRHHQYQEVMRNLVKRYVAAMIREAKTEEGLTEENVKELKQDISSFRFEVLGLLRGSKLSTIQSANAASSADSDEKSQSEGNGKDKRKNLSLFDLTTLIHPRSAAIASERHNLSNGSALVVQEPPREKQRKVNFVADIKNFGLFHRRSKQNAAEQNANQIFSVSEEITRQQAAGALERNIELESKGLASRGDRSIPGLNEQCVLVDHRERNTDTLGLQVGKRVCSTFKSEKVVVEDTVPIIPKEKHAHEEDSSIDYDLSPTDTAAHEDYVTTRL

CCOC(=O)c1oc2ccccc2c1CN1CCCCC1
active: [5] 91% | [13] 34.9%
inactive: all other assays above

COc1ccc(C(CNc2ccc(C(F)(F)F)cn2)N(C)C)cc1OC (stereo not given)
active: [6] 69%
inactive: all other assays above

CCOC(=O)C1=C(C)NC(=O)CC1c1cc2c(cc1[N+](=O)[O-])OCO2 (stereo not given)
active: [5] 71% | [6] 40% | [13] 20.2%
inactive: all other assays above

CCCN(c1nc(C)cc(OC)n1)S(=O)(=O)c1ccccc1
active: [5] 59% | [13] 25.2%
inactive: all other assays above

Cc1ccc(NC(=O)CSCC(=O)OCc2cc(=O)oc3cc(O)ccc23)c(C)c1
active: [5] 80%
inactive: all other assays above

COc1cc(CNCCc2ccc(F)cc2)ccc1OCc1ccc(Cl)nc1
active: [5] 84% | [9] 40.5%
inactive: all other assays above

Cc1n[nH]c(C)c1CCCCOc1ccccc1F
active: [5] 98% | [6] 65% | [13] 28.3%
inactive: all other assays above

COC(=O)CSc1nn(-c2ccc(F)cc2)c(=S)s1
active: [5] 90% | [6] 39% | [13] 39.2%
inactive: all other assays above

COc1ccc(/C=C2\SC(=S)N(C(Cc3ccccc3)C(=O)O)C2=O)cc1 (stereo not given)
active: [5] 88% | [13] 32.2%
inactive: all other assays above

COc1ccc(NC(=O)c2c[nH]n3c(=O)cc(C4CCN(C(=O)OC(C)(C)C)CC4)nc23)cc1Cl
active: [5] 86% | [6] 41% | [13] 40.1%
inactive: all other assays above

CC1CCN(CCOCCOc2ccccc2-c2ccccc2)CC1
active: [5] 101% | [6] 57% | [13] 28.2%
inactive: all other assays above

Clc1ccc(C[n+]2cc(-c3ccccc3)n3c2CCC3)cc1Cl
active: [5] 93% | [6] 60% | [13] 25.4%
inactive: all other assays above

COc1ccccc1CNCC(c1ccccc1)c1ccccc1
active: [5] 60% | [9] 55% | [13] 44.3%
inactive: all other assays above

O=C(c1ccco1)N1CCN(C/C=C/c2ccccc2)CC1
active: [5] 87% | [6] 64%
inactive: all other assays above

CCn1c(=O)n(CCOC)c(=O)c2c3c(sc21)CCCC3
active: [5] 91% | [6] 58% | [13] 16.2%
inactive: all other assays above

From PubChem BioAssay
